Results on 7 compounds are retold here after PubChem BioAssay (Tox21).

Where “and” joins values, the source holds several entries; their conditions need not be identical. Equal values may be shown once. Unmarked numbers belong to inactive results. Inconclusive results are not listed. Calls of active or inactive are those of the source. Unless noted, calls come from the whole dose curve; as a rule, active = well fitted curve in the direction sought with a large enough effect in the repeat runs; inconclusive = weak or mixed curves; inactive = no such curve, though single readings can be large; an effect the other way counts as inactive or inconclusive.

A short description of assay [1]: qHTS assay for small molecule agonists of the p53 signaling pathway (AID 651631; calls by dose curve; note: nearly all actives have a fitted effect of over 15% in size). Put shortly: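 Quantitative high-throughput format: 4,000 p53RE-bla HCT-116 cells/well, 5 h pre-incubation, 16 h compound exposure at 37 °C, 2 h room-temperature substrate step, fluorescence intensity measured.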
Assay [2] is described as follows: qHTS assay for small molecules that induce genotoxicity in human embryonic kidney cells expressing luciferase-tagged ATAD5 (AID 651632). Note: nearly all actives have a fitted effect of over 15% in size. Put shortly:
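Concentration-response screen for ATAD5 upregulation in HEK293T luciferase reporter cells; 16 hr treatment at 37C, then luminescence after 30 min with Amplite at room temperature.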

A short description of assay [3]: qHTS assay for small molecule agonists of the p53 signaling pathway - cell viability (AID 651633; calls by dose curve;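 note: p53RE-bla HCT reporter cells with a stable beta-lactamase p53 reporter; series mostly up to about 83 µM; nearly all actives have a fitted effect of over 30% in size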). Put shortly:
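p53RE-bla cells were treated with compound for 16 hours at 37 C. Cytotoxicity was then measured as CellTiter-Glo luminescence after 30 min at room temperature.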

Assay [4] in a line: qHTS assay for small molecules that induce genotoxicity in human embryonic kidney cells expressing luciferase-tagged ATAD5 - cell viability (AID 651634; calls by dose curve; note: nearly all actives have a fitted effect of over 25% in size). Put shortly:
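15.5 hr compound or vehicle exposure of HEK293T cells expressing luciferase-tagged ATAD5 at 37C; live-cell protease activity is read by fluorescence after 30 min of CellTiter-Fluor.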

Assay [5] is described as follows: qHTS assay for small molecule disruptors of the mitochondrial membrane potential - cell viability (AID 720634; calls by dose curve;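 note: human HepG2 liver cancer cells; series mostly up to about 83 µM; nearly all actives have a fitted effect of over 20% in size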). The procedure, abridged:
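In this qHTS format, HepG2 cells plated overnight were pinned with compound, incubated 1 hr, and assayed for ATP luminescence with CellTiter-Glo after m-MPI dye addition.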

Assay [6] is described as follows: qHTS assay for small molecule disruptors of the mitochondrial membrane potential (AID 720635). Note: potency is the fitted concentration of half-maximal effect. The procedure, abridged: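 HepG2 cells exposed to compound 1 hr at 37C, then Mito-MPS dye 30 min. Ratio read of aggregate (540/590 nm) versus monomer (490/535 nm) fluorescence.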
Assay [7] can be described thus: qHTS assay to test for compound auto fluorescence at 590 nm (red) in HepG2 cells (AID 720674). The procedure, abridged:
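Fluorescence at 590 nm emission following 540 nm excitation was recorded from HepG2 wells one hour after compound transfer, with DMSO-only wells as vehicle and Rose Bengal sodium equivalency as the scale.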

A short description of assay [8]: qHTS assay to test for compound auto fluorescence at 460 nm (blue) in HEK293 cells (AID 720678). The procedure, abridged: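 HEK293 cells (2,000 per well, medium with 10% dialyzed FBS) attached for 4-5 hr at 37C, then received compound and stood overnight at 37C, 5% CO2. Blue fluorescence was read at Ex/Em 405/460 nm and expressed relative to triamterene.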
The nature of assay [9]: qHTS assay to test for compound auto fluorescence at 535 nm (green) in HEK293 cells (AID 720680).
Assay [10] in a line: qHTS assay to test for compound auto fluorescence at 460 nm (blue) in HEK293 cell free culture (AID 720681). The procedure, abridged: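 Compounds were added to cell-free DMEM with 10% FBS and fluorescence read directly. The blue channel used 405 nm excitation and 460 nm emission, with triamterene as the reference fluorophore.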
A short description of assay [11]: qHTS assay to test for compound auto fluorescence at 535 nm (green) in HEK293 cell free culture (AID 720682). Put shortly:
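Measurement is a direct plate read of green fluorescence (485 nm in, 535 nm out) after compound addition to serum-supplemented DMEM lacking cells, with fluorescein used to express intensities.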

The nature of assay [12]: qHTS assay to test for compound auto fluorescence at 590 nm (red) in HEK293 cell free culture (AID 720683). Put shortly: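 Cell-free wells of DMEM with 10% FBS received compound, and intrinsic fluorescence was read at excitation/emission 540/590 nm. Values expressed as equivalence to Rose Bengal sodium.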
Assay [13] in a line: qHTS assay to test for compound auto fluorescence at 590 nm (red) in HepG2 cell free culture (AID 720684). Put shortly:
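Rose Bengal sodium served as the reference for red signal. Test compounds were dispensed into serum-containing MEM (10% FBS) without cells, and plates were read at 540/590 nm.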

A short description of assay [14]: qHTS assay to test for compound auto fluorescence at 460 nm (blue) in HepG2 cell free culture (AID 720685). Put shortly:
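Cell-free plates of MEM plus 10% FBS received 23 nL compound or DMSO vehicle; blue-channel (405/460 nm) intensity scored against triamterene as reference fluorophore.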

Assay [15] is described as follows: qHTS assay to test for compound auto fluorescence at 535 nm (green) in HepG2 cell free culture (AID 720686).
The nature of assay [16]: qHTS assay to test for compound auto fluorescence at 460 nm (blue) in HepG2 cells (AID 720687). The procedure, abridged: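 HepG2 cells in MEM with 10% FBS, attached overnight at 37 C, were exposed to compound or DMSO for 1 hr at 37 C, 5% CO2. Blue fluorescence was read at 405/460 nm, with triamterene as reference fluorophore.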
Assay [17] can be described thus: qHTS assay to test for compound auto fluorescence at 535 nm (green) in HepG2 cells (AID 720675).
Assay [18] in a line: qHTS assay to test for compound auto fluorescence at 590 nm (red) in HEK293 cells (AID 720679). The procedure, abridged: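 HEK293 cells (2,000/well, medium with 10% dialyzed FBS) attached for 4-5 hr at 37C, received 23 nL compound and were incubated overnight at 37C, 5% CO2. Red fluorescence was then read at 540/590nm Ex/Em, referenced to Rose Bengal sodium.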
In assay [19] the target is Glucocorticoid receptor (Homo sapiens) (UniProt P04150). The experiment in a line: qHTS assay to identify small molecule agonists of the glucocorticoid receptor (GR) signaling pathway (AID 720691; active = well fitted activation curve with a large enough effect in the signal ratio in the repeat runs, not every such curve was filed as active; the % refers to the signal ratio). The procedure, abridged:
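Measures GR pathway activation through a GRE-beta-lactamase reporter stably integrated in HeLa cells, with 18 h compound treatment at 37 C and fluorescence detection using a FRET substrate.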

For assay [20] the target is unchanged. The assay is described as follows: qHTS assay to identify small molecule antagonists of the glucocorticoid receptor (GR) signaling pathway (AID 720692; active = well fitted inhibition curve with a large enough effect in the signal ratio in the repeat runs, not every such curve was filed as active; the % refers to the signal ratio). The procedure, abridged:
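Tox21 10K library screened in concentration-response for blockade of dexamethasone (5 nM final)-induced GRE-bla reporter activity in HeLa cells; 18 h treatment, fluorescence read.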
% is set by controls: 0 for no effect and ±100 for the full control effect.

Chain of Glucocorticoid receptor (Homo sapiens) (P04150 whole entry, looked up): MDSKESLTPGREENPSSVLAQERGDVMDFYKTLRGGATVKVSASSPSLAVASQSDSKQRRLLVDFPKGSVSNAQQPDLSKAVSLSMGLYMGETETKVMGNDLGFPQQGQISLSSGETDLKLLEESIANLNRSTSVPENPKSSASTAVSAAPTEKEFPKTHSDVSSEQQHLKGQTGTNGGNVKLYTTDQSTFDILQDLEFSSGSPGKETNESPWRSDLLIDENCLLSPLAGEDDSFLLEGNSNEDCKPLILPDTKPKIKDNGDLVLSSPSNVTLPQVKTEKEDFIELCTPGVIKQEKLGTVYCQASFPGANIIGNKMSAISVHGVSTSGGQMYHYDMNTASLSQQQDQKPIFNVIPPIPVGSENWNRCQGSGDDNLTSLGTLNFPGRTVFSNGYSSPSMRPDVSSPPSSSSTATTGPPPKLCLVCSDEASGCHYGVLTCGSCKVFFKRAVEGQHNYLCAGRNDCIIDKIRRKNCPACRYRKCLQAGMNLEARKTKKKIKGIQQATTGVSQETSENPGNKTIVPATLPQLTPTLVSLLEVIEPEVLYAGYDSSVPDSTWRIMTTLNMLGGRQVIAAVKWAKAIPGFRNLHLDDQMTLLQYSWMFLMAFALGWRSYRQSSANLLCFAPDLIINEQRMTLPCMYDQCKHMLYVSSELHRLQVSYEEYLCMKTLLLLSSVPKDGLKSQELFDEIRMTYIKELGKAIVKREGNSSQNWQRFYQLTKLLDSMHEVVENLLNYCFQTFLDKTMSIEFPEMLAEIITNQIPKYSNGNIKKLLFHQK

Turning to `CC(C)(CO)[C@@H](O)C(=O)NCCC(=O)O`, the Potency result in assay [1], in [2], in [3], in assay [4], in [5] and in assay [6] was “inactive” throughout. In addition, the result in assay [7], in [8], in [9], in [10], in assay [11] and in assay [12] was inactive. For the same compound, the call in assay [13], in assay [14], in assay [15] and in [16] was inactive.

In the case of `C=CC(C)(O)CC/C=C(\C)CCC=C(C)C` (stereo not drawn), the Potency entry in [1], in assay [2], in [3], in assay [4], in [19] and in assay [20] was “inactive” throughout. Besides, the Potency in assay [6] is 12.4 µM (active) and 27.3 µM (active). Moreover, the compound was called inactive in assay [7], in [17], in assay [8], in assay [18], in assay [10] and in assay [11]. In addition, the result in assay [13], in assay [14] and in assay [15] was inactive.

Consider `O=C(O)C(=O)Cc1c[nH]c2ccccc12`, for which the Potency result in [1], in [2], in [3] and in [4] was “inactive” in each case. Moreover, the call in [7], in assay [17], in assay [8], in assay [18], in [9] and in assay [10] was inactive. Further, the outcome in assay [11], in assay [12], in assay [13], in [14] and in [15] was inactive.

Regarding `COc1cc(C)ccc1C(C)C`, the Potency entry in [1], in assay [2], in [3], in [4] and in assay [6] was “inactive” in each case. Further, the result in assay [7], in assay [17], in assay [8], in [18], in [9] and in [10] was inactive. The compound was called inactive in assay [11], in assay [12], in [13], in assay [14], in assay [15] and in assay [16].

In the case of `O=Cc1ccc(F)c(Br)c1`, the Potency entry in assay [1], in assay [2], in assay [3] and in assay [4] was “inactive” each time. Moreover, the result in assay [7], in assay [8], in assay [9], in assay [10], in [11] and in assay [12] was inactive. Further, the result in assay [14] and in assay [15] was inactive.

Consider `CC(=O)Nc1ccc(C)c(Cl)c1`, for which the Potency entry in [1], in assay [2], in [3], in assay [4], in assay [5] and in assay [19] was “inactive” in each case. For the same compound, the Potency entry in [20] is “inactive”. Moreover, the result in assay [7], in assay [8], in assay [18], in assay [10], in assay [11] and in assay [12] was inactive. For the same compound, the outcome in assay [14], in assay [15] and in [16] was inactive.

As to `CS(=O)(=O)c1ccc([C@@H](O)[C@@H](CF)NC(=O)C(Cl)Cl)cc1`, the Potency entry in assay [1], in [2], in assay [3], in assay [5], in assay [6] and in [19] was “inactive” in each case. Further, the Potency entry in [20] was “inactive”. The fluorescence, relative to Rose Bengal in assay [7] was -0.165% [at 18.6 µM]. In addition, the fluorescence, % of fluorescein control in assay [17] was -0.0021% [at 18.6 µM]. Further, in assay [8], the fluorescence, % of triamterene was -0.0281% [at 18.6 µM]. Also, the fluorescence, % of fluorescent control in assay [18] is 0.0865% [at 18.6 µM]; in assay [10], 0.0627% [at 18.6 µM]; in [12], -0.0638% [at 18.6 µM]; in assay [16], -0.0647% [at 18.6 µM]. For the same compound, the fluorescence, % of fluorescein in [9] was 0.0111% [at 18.6 µM]. Also, the activity change in assay [11] was -0.0234% [at 18.6 µM].
